From PubChem BioAssay (NCI)
This is part of a sample that, as a whole, favours compounds with a hit. Of some 83,000 tested, about 20% had one in any assay.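 Plates (96-well) were seeded with cells, treated with compound at one concentration, and incubated for 48 hours before percent growth was determined.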 Activity calls are given as the source filed them. Rule for the calls: active = growth percent below 10; inactive = the rest.

Tests used:
Assay in all cases: NCI-60 one-dose screen, 48 h (100 = growth as untreated, 0 = no growth, -100 = all killed)
Conditions in all cases: 10 µM
[1] = test system: SK-MEL-2 melanoma
[2] = test system: EKVX NSCLC
[3] = test system: UO-31 renal
[4] = test system: TK-10 renal
[5] = test system: ACHN renal
[6] = test system: CAKI-1 renal
[7] = test system: A498 renal
[8] = test system: CCRF-CEM leukemia
[9] = test system: MOLT-4 leukemia

Measured: growth

CCCCN(CCCC)c1ccc(C(=NC(C)CCCN(CC)CC)c2ccc(N(C)C)cc2)cc1 (stereo not given)
active: [1] -78.9% | [2] -30.4% | [3] -87.8% | [4] -8.82% | [5] -41.3% | [6] -5.33% | [7] -12.4% | [8] 7.26% | [9] -6.33%

N#Cc1c2c([nH]c(=O)c1C(N)=O)CCCCC2
inactive: [1] 98.7% | [2] 104% | [3] 85.2% | [4] 95.4% | [5] 104% | [6] 99.3% | [7] 89.8% | [8] 95% | [9] 117%

CCCCCc1cc[n+](CC(=O)c2ccc(Cl)cc2)cc1
inactive: [1] 109% | [2] 93.1% | [3] 91.2% | [4] 98.4% | [5] 99% | [6] 92.5% | [7] 63.1% | [8] 102% | [9] 92.7%

CNC(=S)Sc1ccc([N+](=O)[O-])cc1[N+](=O)[O-]
inactive: [1] 90.7% | [2] 72.1% | [3] 60.2% | [4] 84.3% | [5] 37.3% | [6] 27% | [7] 80.6% | [8] 12.7% | [9] 43.7%

CC(=O)/C(=C\c1ccc(Cl)cc1)c1ccccc1
inactive: [1] 39.3% | [2] 32.9% | [3] 52.2% | [4] 57.1% | [5] 29.6% | [6] 15.6% | [8] 11.1% | [9] 11.9%

CCN(CC)c1ccc(/C=C/C2=[N+](C)c3ccccc3C2(C)C)c(C)c1
active: [1] -12.7% | [3] 8.27% | [4] 9.49% | [5] 5.97% | [7] 3.94% | [8] 4.91% | [9] -20.4%
inactive: [2] 10.6% | [6] 15.5%

CCc1c(C)[nH]c(=O)c(C(N)=O)c1C#N
inactive: [1] 96.3% | [2] 103% | [3] 93.5% | [4] 91.9% | [5] 102% | [6] 96.3% | [7] 105% | [8] 99% | [9] 107%

NC1CCC(Nc2nc(NCc3ccc(-c4ccccc4O)nc3)c3ncn(C4CCCC4)c3n2)CC1 (stereo not given)
inactive: [3] 14.2% | [6] 14.1%
active: [1] -81.4% | [2] -20.1% | [4] 0.221% | [5] -3.2% | [7] -82.1% | [8] -5.6% | [9] -11.2%

c1ccc(CNc2nc(Nc3ccc(-c4nc5ccccc5[nH]4)cc3)c3cn[nH]c3n2)cc1
inactive: [2] 18% | [3] 29.9% | [4] 20.4% | [7] 27.6%
active: [1] -59.2% | [5] -5.37% | [6] 7.33% | [8] 9.8% | [9] -39.7%

O=C1CC[C@@H](C(=O)N[C@H]2CSSC[C@@H](C(=O)NCCc3ccccc3)NC(=O)[C@H](Cc3ccccc3)NC(=O)[C@@H]3CCCN3C(=O)[C@@H]3CCCN3C2=O)N1
inactive: [1] 94.2% | [2] 101% | [3] 99.1% | [4] 86.9% | [5] 104% | [6] 97.3% | [7] 91.2% | [8] 69.4% | [9] 85.8%

NC(=O)C1CCCN(Cc2c[nH]c3ccccc23)C1 (stereo not given)
inactive: [1] 86.5% | [2] 99.9% | [3] 75.4% | [4] 93.7% | [5] 103% | [6] 94.4% | [7] 81% | [8] 106% | [9] 99.2%

Nc1nsc(C(=O)c2ccc(O)cc2)n1
inactive: [1] 102% | [2] 97.9% | [3] 79.5% | [4] 108% | [5] 91.1% | [6] 92% | [7] 115% | [8] 89.8% | [9] 110%

COc1ccc(-c2nnc(SCC(=O)c3ccccc3)o2)cc1
inactive: [1] 95.6% | [2] 97.9% | [3] 99.4% | [4] 89.1% | [5] 97.5% | [6] 94.7% | [7] 85.1% | [8] 59.5% | [9] 95.2%

CCCCOCCOCCOCc1cc2c(cc1Br)OCO2
inactive: [1] 92% | [2] 104% | [3] 76.7% | [4] 96.3% | [5] 98.8% | [6] 98.5% | [8] 99.8% | [9] 92.3%
active: [7] -60.6%

COC(=O)[C@]12CC[C@@H](C)[C@H](C)[C@@H]1C1=CC[C@@H]3[C@@]4(C)CC(=O)[C@H](O)[C@@]5(C)COC(=C45)C[C@@]3(C)[C@]1(C)CC2
active: [1] -74.1% | [2] -55.5% | [3] -87.5% | [4] -76.5% | [5] -83.8% | [6] -36.9% | [7] -84.1% | [8] -40.1% | [9] -54.9%

NC1CCC(Nc2nc(NCc3ccc(-c4cccs4)nc3)c3ncn(C4CCCC4)c3n2)CC1 (stereo not given)
active: [1] -76.8% | [2] -17% | [3] 9.49% | [4] 5.89% | [5] -3.38% | [7] -78.5% | [8] -2.89% | [9] -16.3%
inactive: [6] 15.3%

C[C@@H]1C(=O)N(C[C@H](Cc2ccccc2)NC(=O)OCc2ccccc2)[C@]1(Cc1ccccc1)C(=O)OCc1ccccc1
active: [9] -0.259%
inactive: [1] 42.9% | [2] 34% | [3] 16.4% | [4] 29.1% | [5] 32.2% | [6] 32.2% | [7] 37.7% | [8] 52.6%

O=C(NCCc1nccs1)c1cnc2c(S)cccc2c1
inactive: [1] 22.6% | [2] 16.3% | [3] 12.9% | [4] 38.5% | [5] 29% | [6] 19% | [8] 15.4% | [9] 15.1%
active: [7] -2.06%

CC(=O)Nc1ccc(Sc2ccc(NC(C)=O)cc2)cc1
inactive: [1] 98.9% | [2] 96.3% | [3] 81% | [4] 92.2% | [5] 95.9% | [6] 95.3% | [7] 106% | [8] 89.8% | [9] 71.6%

Nc1ccn([C@@H]2O[C@H](COP(=O)(O)O[C@@H]3C[C@H](n4cc(F)c(=O)[nH]c4=O)O[C@@H]3COP(=O)(O)O[C@@H]3C[C@H](n4cc(F)c(=O)[nH]c4=O)O[C@@H]3COP(=O)(O)O[C@@H]3C[C@H](n4cc(F)c(=O)[nH]c4=O)O[C@@H]3COP(=O)(O)O[C@@H]3C[C@H](n4cc(F)c(=O)[nH]c4=O)O[C@@H]3COP(=O)(O)O[C@@H]3C[C@H](n4cc(F)c(=O)[nH]c4=O)O[C@@H]3COP(=O)(O)O[C@@H]3C[C@H](n4cc(F)c(=O)[nH]c4=O)O[C@@H]3COP(=O)(O)O[C@@H]3C[C@H](n4cc(F)c(=O)[nH]c4=O)O[C@@H]3COP(=O)(O)O[C@@H]3C[C@H](n4cc(F)c(=O)[nH]c4=O)O[C@@H]3COP(=O)(O)O[C@@H]3C[C@H](n4cc(F)c(=O)[nH]c4=O)O[C@@H]3COP(=O)(O)O[C@@H]3C[C@H](n4cc(F)c(=O)[nH]c4=O)O[C@@H]3COP(=O)(O)OCCOCCOCCOCCOCCOCCO)[C@H](O)C2O)c(=O)n1 (stereo not given in full)
inactive: [1] 60.2% | [2] 52% | [3] 13.5% | [4] 56.3% | [5] 11.7% | [6] 26.7% | [7] 46.5% | [8] 21.4% | [9] 26.8%

O=S(=O)(NCCO)c1ccc(OCCOc2ccc(S(=O)(=O)NCCO)cc2)cc1
inactive: [1] 100% | [2] 99.1% | [3] 81.9% | [4] 99.5% | [5] 101% | [6] 94.2% | [7] 86.1% | [8] 102% | [9] 99.6%

CN1/C(=C\C(I)C(I)C2=[N+](C)c3ccccc3C2(C)C)C(C)(C)c2ccccc21 (stereo not given)
active: [1] -13% | [2] 7.21% | [3] -1.6% | [5] 4.88% | [7] -2.55% | [9] -12.5%
inactive: [4] 18.7% | [6] 21.5% | [8] 12.1%

NC(=O)c1ccc(Br)o1
inactive: [1] 100% | [2] 104% | [3] 93.2% | [4] 90.8% | [5] 103% | [6] 102% | [7] 108% | [8] 119% | [9] 109%

C[C@H](NC(=O)[C@@H]1CSSC[C@@H](NC(=O)Cc2nc3ccccc3cc2O)C(=O)NCC(=O)N1C)c1ccccc1
inactive: [1] 82.3% | [2] 99.5% | [3] 92% | [4] 109% | [5] 96.8% | [6] 99.7% | [7] 120% | [8] 20.1%
active: [9] -17.2%
